Wnt bcat act: Wnt/beta-catenin pathway activators, primary screen, cell-based, plate reader, single point; Wnt/beta-catenin reporter cell assay, activator; activation, % at 9.35 µM; hit rate 1.2% among 300,000; AID 743398, 2014; in the data active = activation above about 30%, passing the limit was not always enough; inconclusive = no clear call, values can overlap the other calls;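 also: 0% = neutral control wells and 100% = positive control wells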
esBAF inh: Bmi1 luciferase reporter increase in mESCs, primary screen, esBAF inhibitor project, mouse ES cells, Bmi1 luciferase knock-in, single point; 24 h; 100% = twice the neutral-well signal; reporter increase, % at 12.5 µM; hit rate 2% among 350,000; in the data active = activation above about 40%; inconclusive = no clear call, values can overlap the other calls;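 also: 0% = median of the plate's neutral control wells and 100% = double that signal; a rise in the Bmi1 reporter signal indicates esBAF inhibition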
A3G deaminase: APOBEC3G DNA deaminase inhibitors, primary screen, biochemical, fluorescence, single-stranded DNA substrate, uHTS | hit rate 0.28% among 330,000 | AID 493012, 2011 | recombinant A3G, ssDNA deamination FAM/TAMRA fluorescence | inhibition, % at 20 µM;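 active = inhibition of at least 40% at 20 µM, with no more than 30% in the related APOBEC3A deaminase screen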;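 also: plate controls were DMSO wells with A3G for no effect and wells lacking A3G enzyme for full effect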
PHOSPHO1 inh: PubChem AID 1565; recombinant PHOSPHO1, absorbance phosphatase assay; inhibition, % at 13.3 µM; hit rate 1.1% among 290,000; in the data active = inhibition above about 60%
Target sequence (Q8TCT1 whole entry, looked up): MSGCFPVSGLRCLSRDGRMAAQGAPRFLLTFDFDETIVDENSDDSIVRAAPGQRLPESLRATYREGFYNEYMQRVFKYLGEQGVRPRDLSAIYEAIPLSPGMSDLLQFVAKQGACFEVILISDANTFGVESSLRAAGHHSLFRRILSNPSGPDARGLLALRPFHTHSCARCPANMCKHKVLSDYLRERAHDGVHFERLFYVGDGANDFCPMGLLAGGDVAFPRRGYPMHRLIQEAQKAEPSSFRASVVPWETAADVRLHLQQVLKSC
APOBEC3A inh: APOBEC3A ssDNA deaminase inhibitors, primary screen, selectivity assay for APOBEC3G inhibitor project, biochemical, FAM/TAMRA oligo cleavage fluorescence. hit rate 0.41% among 330,000. recombinant A3A, FAM/TAMRA ssDNA deamination fluorescence. inhibition, % at 20 µM. DNA dC->dU-editing enzyme APOBEC-3A (Homo sapiens), P31941. AID 493011, 2011;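 active = at least 40% inhibition at 20 µM here, with at most 30% in a related deaminase screen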;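 also: plate controls were A3A with DMSO for no effect and wells lacking A3A enzyme for full effect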
Target sequence (P31941 whole entry, looked up): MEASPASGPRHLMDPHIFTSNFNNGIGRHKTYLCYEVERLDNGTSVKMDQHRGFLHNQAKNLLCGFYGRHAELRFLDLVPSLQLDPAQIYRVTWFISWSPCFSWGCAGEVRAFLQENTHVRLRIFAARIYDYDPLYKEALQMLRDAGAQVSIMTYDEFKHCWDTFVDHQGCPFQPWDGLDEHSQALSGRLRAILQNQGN
MITF act: activators of MITF-driven TRPM1 promoter reporter, primary screen, cell-based, SK-MEL-5, luciferase, single point. SK-MEL-5 TRPM1-promoter luciferase, 24 h; % of positive control, neutral wells = 0. activation, % at 12.5 µM. hit rate 0.75% among 300,000. AID 588334, 2011;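 active = mean activation of at least 80% with every replicate also reaching 80%; inconclusive = mean reaches 80% but some replicate falls short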;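 also: 0% = neutral control wells and 100% = parthenolide positive control wells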
Starred values were filed as active, the others as inactive; ? = inconclusive; · = no result shown. An excerpt weighted towards active compounds, which were near 3.6% of everything screened.

SMILES	Wnt bcat act	esBAF inh	A3G deaminase	PHOSPHO1 inh	APOBEC3A inh	MITF act
Cn1c(-c2ccc(F)cc2)cnc1SCC(=O)N1CCCc2ccccc21	5	-2	-3	24	0	18
O=C(/C=C/c1ccco1)NC(=S)Nc1ccccn1	42*	46*	2	32	3	·
C(=N\n1cnnc1)/c1cccc(Oc2ccccc2)c1	-2	-1	-6	-32	-2	11
O=C(N/N=C/c1ccc(Br)s1)Nc1ccccc1	-2	51*	-5	24	-1	64
CO[C@@H]1CN(C)C(=O)c2ccc(NS(=O)(=O)c3ccc(F)cc3)cc2OC[C@@H](C)N(C)C[C@H]1C	·	1	·	·	·	·
C[C@H](CO)N1C[C@H](C)[C@H](CN(C)C(=O)c2ccc(F)cc2)Oc2ncc(-c3ccc(F)cc3)cc2C1=O	·	3	·	·	·	·
CO[C@H]1CN(C)C(=O)c2ccc(NC(=O)Nc3ccc(F)cc3)cc2OC[C@H](C)NC[C@H]1C	·	5	·	·	·	·
CCCc1ccc(OCc2nc(-c3ccc(NC(=O)c4ccco4)cc3)no2)cc1	·	62*	-4	7	-1	69
Cc1c(Cl)cccc1NC(=O)CNC(=O)c1ccc(F)cc1	-1	·	-6	-12	-2	-3
COc1ccc(S(=O)(=O)Nc2cccc3c2O[C@H](CN(C)C(=O)Nc2ccccc2)[C@H](C)CN([C@@H](C)CO)C3=O)cc1	·	3	·	·	·	·
CCOC(=O)C(C)On1c(-c2ccccc2)nc2ccc([N+](=O)[O-])cc21 (stereo unspecified)	·	·	-3	1	-3	99*
Cc1nc(NC(=O)C2CC2)sc1C(=O)Nc1ccccc1Cl	1	53*	-9	25	-4	·
O=C(Nc1cccc(Cl)c1Cl)c1csc([C@H]2C[C@H](O)[C@@H](CO)O2)n1	42*	77*	·	·	·	·
COCC(=O)Nc1ccc2c(c1)C(=O)N(C)[C@@H]1CC[C@@H](CC(=O)O)O[C@@H]1CO2	·	-4	·	·	·	·
Cc1ccc(OCCOc2cccc(Br)c2)c([N+](=O)[O-])n1	·	·	-6	3	-4	103*
O=C(NCC[C@@H]1CC[C@H](NS(=O)(=O)c2ccc(Oc3ccccc3)cc2)[C@H](CO)O1)C1CC1	·	13	·	·	·	·
COc1ccc(/C=C2\SC(=O)N(CCNC(=O)Cn3cnnn3)C2=O)cc1	20	·	-5	54	18	?
Clc1ccc(-c2cc(COc3ccccc3)on2)cc1	9	51*	-4	23	0	70
C/C(=N\NC(=O)c1ccc2c(c1)OCO2)c1ccc(NS(C)(=O)=O)cc1	3	51*	-2	·	-1	21
Cc1ccccc1-n1c(=O)/c(=C\c2ccco2)s/c1=C(/C#N)C(=O)Nc1ccccc1	-4	-3	-5	83*	1	-9
O=C(COC(=O)c1ccccc1)c1ccc(Br)cc1	11	61*	3	-25	2	54
O=C(/C=C/c1ccccc1)Nc1cccnc1	39*	31	-3	·	-4	·
O=C(O)C1(Nc2ccccc2Cl)CCCC1	-4	·	·	·	·	-6
O=C(Nc1ccc(F)c(Cl)c1)c1csc([C@@H]2O[C@H](CO)[C@H](O)[C@H](O)[C@H]2O)n1	1	-5	·	·	·	·
Clc1ccc(Sc2cnc3ccccc3n2)cc1	11	45*	0	-46	-1	?
SMILES	Wnt bcat act	esBAF inh	A3G deaminase	PHOSPHO1 inh	APOBEC3A inh	MITF act
COc1ccc(S(=O)(=O)N[C@H]2C=C[C@H](CC(=O)N3CCc4ccccc4C3)O[C@@H]2CO)cc1	·	1	·	·	·	·
COc1ccc(N2CSC3=C(C#N)C(c4cc(OC)ccc4OC)CC(=O)N3C2)c(OC)c1 (stereo unspecified)	·	8	32	94*	1	-8
Cc1ccccc1-c1ccc2c(c1)O[C@H](CN(C)Cc1ccncc1)[C@H](C)CN([C@@H](C)CO)S2(=O)=O	·	-5	·	·	·	·
NC(=O)CSc1nnc(COc2ccccc2)n1Cc1ccco1	-2	-2	-2	53	1	-7
O=C([C@H]1N[C@H]2c3ccc(-c4ccc(F)cc4)c(=O)n3C[C@H]2[C@@H]1CO)N1CCOCC1	·	-4	·	·	·	·
CCN(CC)c1ccc(NC(=O)CN2CCN(S(=O)(=O)c3cc(Cl)ccc3OC)CC2)cc1	0	9	6	93*	7	0
CCCNC(=O)N1C[C@@H](O)COC[C@H]2O[C@@H](CC(=O)NCc3ccc(Cl)c(Cl)c3)CC[C@@H]21	·	0	·	·	·	·
O=C(CNC(=O)c1ccccc1F)Nc1ccccc1C(F)(F)F	1	·	-6	69*	-1	-9
Cc1ccc(NC(=O)NC2CCCCCCC2)cc1	35*	·	-1	37	1	64
CO[C@@H]1CC[C@H]2CCN(C)C(=O)[C@@H](C)CN(C)C(=O)c3cc(C#N)ccc3OC[C@@H]1O2	·	-2	·	·	·	·
O=C1COc2ccc(S(=O)(=O)N3CCCC3)cc2N1	0	-6	-7	-14	-1	12
COc1ccccc1/C=C/CN1CCC(Oc2cc(C(=O)NC3CC3)ccc2OC)CC1	-2	4	-2	65*	-3	-6
Cc1nnc(SCC(=O)c2cc(C)n(C3CC3)c2C)s1	·	·	-3	105*	3	55
COc1ccc(NC(=O)Nc2ccc3c(c2)[C@@H]2C[C@@H](CC(=O)NC4CCCC4)O[C@H](CO)[C@@H]2O3)cc1	·	-2	·	·	·	·
CCCNC(=O)c1cc2ccccc2c(=O)o1	2	·	-5	-10	-2	-2
CS/C(=N\S(=O)(=O)c1cccs1)NC(=O)CSc1nc2ccccc2s1	-4	25	24	100*	0	-3
CCOC(=O)c1sc(-c2ccccc2)nc1C	?	·	-5	38	-2	26
Cc1cc(C(=O)OCc2nc3ccccc3s2)c(C)o1	·	72*	1	26	0	69
COC(=O)c1sc(NC(=O)c2ccoc2C)nc1C	10	49*	·	5	·	·
CCc1nonc1NC(=O)c1oc2cc(C)c(Cl)cc2c1C	0	2	0	11	2	33
Cn1c(SCC(=O)NCc2ccco2)nnc1-c1ccccc1	·	-4	-3	3	2	-1
COc1ccc(S(=O)(=O)N(C)C[C@@H]2Oc3c(NC(=O)C4CC4)cccc3C(=O)N([C@@H](C)CO)C[C@@H]2C)cc1	·	-5	·	·	·	·
Nc1c(-c2ccccc2)cnn1-c1cccc(C(F)(F)F)c1	·	54*	0	45	-1	56
CNc1ccccc1C(=O)OCC(=O)c1ccccc1	·	59*	-11	16	-4	64
C[C@H](CO)N1C[C@H](C)[C@H](CN(C)C(=O)Nc2cccc3ccccc23)Oc2ncccc2C1=O	·	-1	·	·	·	·
O=c1cc(-c2ccccc2Cl)oc2c(Br)ccc(O)c12	13	83*	-5	26	0	50
O=c1/c(=C/c2ccco2)sc2n1CN(c1ccccc1)CN=2	·	-8	-3	19	1	32
C=CCn1c(=N)n(CC(=O)c2ccc(Br)cc2)c2ccccc21	18	-7	-2	19	-3	·
